From ChEMBL document CHEMBL1961873, “Compounds: GSK PKIS; Assays: Nanosyn kinase panel” (2012) come the findings set out here.

Experiment [1] addresses Sphingosine kinase 1 (Homo sapiens) (UniProt Q9NYA1). The settings on record: at 1 µM.
Experiment [2] addresses T1, Sphingosine kinase 2 (Homo sapiens) (UniProt Q9NRA0).
T1 sequence (whole entry): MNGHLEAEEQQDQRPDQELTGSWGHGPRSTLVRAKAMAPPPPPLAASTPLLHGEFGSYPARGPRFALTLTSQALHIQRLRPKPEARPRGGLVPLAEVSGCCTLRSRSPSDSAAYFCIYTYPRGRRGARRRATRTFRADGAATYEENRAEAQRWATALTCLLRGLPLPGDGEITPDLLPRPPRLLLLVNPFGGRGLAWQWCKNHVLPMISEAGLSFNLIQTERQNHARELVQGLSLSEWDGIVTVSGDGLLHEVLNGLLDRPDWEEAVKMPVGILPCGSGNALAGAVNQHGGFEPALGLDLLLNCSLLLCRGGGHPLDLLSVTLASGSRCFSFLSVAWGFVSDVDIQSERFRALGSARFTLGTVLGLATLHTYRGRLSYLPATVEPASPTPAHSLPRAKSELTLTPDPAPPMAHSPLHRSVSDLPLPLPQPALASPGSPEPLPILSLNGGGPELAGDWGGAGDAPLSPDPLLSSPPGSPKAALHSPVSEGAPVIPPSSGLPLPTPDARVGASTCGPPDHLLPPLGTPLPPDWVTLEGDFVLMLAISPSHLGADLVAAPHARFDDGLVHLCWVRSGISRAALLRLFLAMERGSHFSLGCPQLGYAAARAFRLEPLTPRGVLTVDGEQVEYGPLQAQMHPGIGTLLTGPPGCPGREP
The settings on record: at 0.1 µM.

The target of experiment [3] is T1, Sphingosine kinase 2 (Homo sapiens). The settings on record: at 1 µM.
Experiment [4] concerns the target Casein kinase II subunit alpha (Homo sapiens) (UniProt P68400). The conditions noted are these: at 0.1 µM.
For experiment [5] the target is unchanged. The conditions noted are these: at 1 µM.
Experiment [6] addresses T2, Inhibitor of nuclear factor kappa-B kinase subunit alpha (Homo sapiens) (UniProt O15111).
T2 sequence (whole entry): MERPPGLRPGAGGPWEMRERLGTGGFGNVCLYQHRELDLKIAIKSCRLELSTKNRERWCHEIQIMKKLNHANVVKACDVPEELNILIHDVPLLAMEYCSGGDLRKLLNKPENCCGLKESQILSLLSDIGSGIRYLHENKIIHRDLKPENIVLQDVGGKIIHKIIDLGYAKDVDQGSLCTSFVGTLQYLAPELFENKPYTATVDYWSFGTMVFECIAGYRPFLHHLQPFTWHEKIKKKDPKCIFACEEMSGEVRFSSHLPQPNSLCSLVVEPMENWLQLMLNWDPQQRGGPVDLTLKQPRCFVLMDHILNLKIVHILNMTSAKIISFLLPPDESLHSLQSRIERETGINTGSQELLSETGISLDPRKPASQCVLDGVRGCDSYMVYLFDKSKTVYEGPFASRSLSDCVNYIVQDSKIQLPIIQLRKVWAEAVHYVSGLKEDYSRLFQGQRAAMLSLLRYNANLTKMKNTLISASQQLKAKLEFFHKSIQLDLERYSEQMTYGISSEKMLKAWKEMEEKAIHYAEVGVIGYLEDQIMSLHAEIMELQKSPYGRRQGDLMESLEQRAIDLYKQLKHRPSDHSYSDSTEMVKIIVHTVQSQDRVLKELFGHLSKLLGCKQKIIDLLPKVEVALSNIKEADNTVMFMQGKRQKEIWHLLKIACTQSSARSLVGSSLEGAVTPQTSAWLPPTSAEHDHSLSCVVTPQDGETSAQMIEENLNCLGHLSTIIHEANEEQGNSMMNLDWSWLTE
The conditions noted are these: at 0.1 µM.

Experiment [7] deals with T2, Inhibitor of nuclear factor kappa-B kinase subunit alpha (Homo sapiens). The settings on record: at 1 µM.
Experiment [8] has as its target T3, Inhibitor of nuclear factor kappa-B kinase subunit beta (Homo sapiens) (UniProt O14920).
T3 sequence (whole entry): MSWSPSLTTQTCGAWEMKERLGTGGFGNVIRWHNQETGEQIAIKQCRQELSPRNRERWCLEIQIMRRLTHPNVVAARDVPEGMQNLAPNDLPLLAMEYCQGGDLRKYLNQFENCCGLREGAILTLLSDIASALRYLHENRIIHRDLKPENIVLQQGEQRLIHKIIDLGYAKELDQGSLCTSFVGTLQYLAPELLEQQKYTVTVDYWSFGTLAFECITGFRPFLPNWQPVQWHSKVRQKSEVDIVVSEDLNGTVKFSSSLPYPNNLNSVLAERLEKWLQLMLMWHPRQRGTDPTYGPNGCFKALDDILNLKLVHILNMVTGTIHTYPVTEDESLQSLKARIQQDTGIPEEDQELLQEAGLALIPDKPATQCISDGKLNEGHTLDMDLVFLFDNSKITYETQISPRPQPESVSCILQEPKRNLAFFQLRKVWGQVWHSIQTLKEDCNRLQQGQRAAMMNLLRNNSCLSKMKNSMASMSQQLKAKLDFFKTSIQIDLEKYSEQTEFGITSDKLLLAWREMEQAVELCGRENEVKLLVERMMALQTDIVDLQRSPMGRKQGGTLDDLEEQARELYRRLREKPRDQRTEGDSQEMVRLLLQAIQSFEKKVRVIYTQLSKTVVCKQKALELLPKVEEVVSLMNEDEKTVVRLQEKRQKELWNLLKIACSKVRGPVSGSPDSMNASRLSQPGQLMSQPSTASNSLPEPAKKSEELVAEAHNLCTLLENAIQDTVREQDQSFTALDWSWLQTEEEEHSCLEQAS
The settings on record: at 0.1 µM.

In experiment [9] the target is T3, Inhibitor of nuclear factor kappa-B kinase subunit beta (Homo sapiens). The conditions noted are these: at 1 µM.
The target of experiment [10] is T4, Inhibitor of nuclear factor kappa-B kinase subunit epsilon (Homo sapiens) (UniProt Q14164).
T4 sequence (whole entry): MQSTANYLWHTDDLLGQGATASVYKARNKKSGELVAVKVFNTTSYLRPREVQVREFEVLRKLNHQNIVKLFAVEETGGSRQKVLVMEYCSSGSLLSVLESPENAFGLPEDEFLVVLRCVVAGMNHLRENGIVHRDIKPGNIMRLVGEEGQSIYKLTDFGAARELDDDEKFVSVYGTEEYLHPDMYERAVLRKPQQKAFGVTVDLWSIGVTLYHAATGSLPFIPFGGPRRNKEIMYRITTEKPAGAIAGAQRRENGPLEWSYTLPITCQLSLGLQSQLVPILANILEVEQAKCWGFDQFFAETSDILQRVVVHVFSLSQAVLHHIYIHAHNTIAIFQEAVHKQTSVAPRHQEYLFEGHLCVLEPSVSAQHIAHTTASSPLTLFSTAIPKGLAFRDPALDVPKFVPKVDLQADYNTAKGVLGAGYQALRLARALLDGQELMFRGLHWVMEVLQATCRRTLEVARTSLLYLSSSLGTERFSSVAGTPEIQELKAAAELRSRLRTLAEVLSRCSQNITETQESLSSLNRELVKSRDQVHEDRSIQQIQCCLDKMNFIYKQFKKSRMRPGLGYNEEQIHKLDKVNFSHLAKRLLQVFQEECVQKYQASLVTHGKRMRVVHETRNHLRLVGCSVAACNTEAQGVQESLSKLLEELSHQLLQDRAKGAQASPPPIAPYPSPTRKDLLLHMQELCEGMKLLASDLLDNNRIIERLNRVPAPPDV
The settings on record: at 0.1 µM.

Experiment [11] deals with T4, Inhibitor of nuclear factor kappa-B kinase subunit epsilon (Homo sapiens). The conditions noted are these: at 1 µM.
Experiment [12] deals with T5, Serine/threonine-protein kinase Nek1 (Homo sapiens) (UniProt Q96PY6).
T5 sequence (whole entry): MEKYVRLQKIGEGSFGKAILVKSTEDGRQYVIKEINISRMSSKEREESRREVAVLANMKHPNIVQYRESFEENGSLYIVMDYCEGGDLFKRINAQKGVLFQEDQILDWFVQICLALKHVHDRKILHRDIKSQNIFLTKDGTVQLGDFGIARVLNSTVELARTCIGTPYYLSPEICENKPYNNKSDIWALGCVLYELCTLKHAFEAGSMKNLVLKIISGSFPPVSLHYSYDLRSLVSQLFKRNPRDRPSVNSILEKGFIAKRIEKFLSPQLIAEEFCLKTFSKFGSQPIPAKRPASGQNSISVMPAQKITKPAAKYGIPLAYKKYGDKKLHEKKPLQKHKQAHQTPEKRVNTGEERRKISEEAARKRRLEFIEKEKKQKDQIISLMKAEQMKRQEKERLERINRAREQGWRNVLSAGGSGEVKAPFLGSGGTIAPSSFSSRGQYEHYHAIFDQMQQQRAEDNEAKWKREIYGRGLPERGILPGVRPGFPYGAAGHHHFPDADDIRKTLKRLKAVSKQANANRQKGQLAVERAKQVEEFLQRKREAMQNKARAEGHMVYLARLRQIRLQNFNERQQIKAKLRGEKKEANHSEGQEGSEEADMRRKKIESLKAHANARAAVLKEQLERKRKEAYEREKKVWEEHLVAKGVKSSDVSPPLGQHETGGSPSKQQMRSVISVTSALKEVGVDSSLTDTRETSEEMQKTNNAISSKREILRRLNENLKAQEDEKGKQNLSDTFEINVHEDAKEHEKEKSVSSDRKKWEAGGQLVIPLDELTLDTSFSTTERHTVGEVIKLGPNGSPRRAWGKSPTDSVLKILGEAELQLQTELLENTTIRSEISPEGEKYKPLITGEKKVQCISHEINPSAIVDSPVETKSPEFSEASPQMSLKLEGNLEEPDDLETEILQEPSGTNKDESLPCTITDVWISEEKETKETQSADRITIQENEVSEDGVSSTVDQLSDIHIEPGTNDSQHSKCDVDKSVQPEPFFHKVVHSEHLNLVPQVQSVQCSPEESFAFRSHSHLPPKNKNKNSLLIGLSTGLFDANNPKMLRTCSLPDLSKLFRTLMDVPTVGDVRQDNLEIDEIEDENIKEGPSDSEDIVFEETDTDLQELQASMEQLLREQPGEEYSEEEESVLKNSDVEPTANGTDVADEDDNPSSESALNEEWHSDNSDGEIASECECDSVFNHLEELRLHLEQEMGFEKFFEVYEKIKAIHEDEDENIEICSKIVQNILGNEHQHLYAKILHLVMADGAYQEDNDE
The conditions noted are these: at 0.1 µM.

In experiment [13] the target is T5, Serine/threonine-protein kinase Nek1 (Homo sapiens). The settings on record: at 1 µM.
The target of experiment [14] is T6, Serine/threonine-protein kinase Nek2 (Homo sapiens) (UniProt P51955).
T6 sequence (whole entry): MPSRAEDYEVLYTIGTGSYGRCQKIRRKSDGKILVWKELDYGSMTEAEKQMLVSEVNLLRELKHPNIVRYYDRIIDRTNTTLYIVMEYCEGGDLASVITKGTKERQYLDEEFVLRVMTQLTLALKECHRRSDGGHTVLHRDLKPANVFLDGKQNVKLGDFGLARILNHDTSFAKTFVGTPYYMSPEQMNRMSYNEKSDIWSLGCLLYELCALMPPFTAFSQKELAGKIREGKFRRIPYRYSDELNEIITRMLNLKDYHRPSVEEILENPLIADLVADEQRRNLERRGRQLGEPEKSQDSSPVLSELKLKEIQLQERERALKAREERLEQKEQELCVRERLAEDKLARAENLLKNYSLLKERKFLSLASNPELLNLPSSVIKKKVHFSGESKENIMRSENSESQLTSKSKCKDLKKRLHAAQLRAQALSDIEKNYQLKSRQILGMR
The settings on record: at 0.1 µM.

Experiment [15] addresses T6, Serine/threonine-protein kinase Nek2 (Homo sapiens). The settings on record: at 1 µM.
Experiment [16] concerns the target Serine/threonine-protein kinase Nek6 (Homo sapiens) (UniProt Q9HC98). The settings on record: at 0.1 µM.
Experiment [17] has the same target. The conditions noted are these: at 1 µM.
In experiment [18] the target is Serine/threonine-protein kinase Nek7 (Homo sapiens) (UniProt Q8TDX7). The settings on record: at 0.1 µM.
Sequence of Serine/threonine-protein kinase Nek7 (Homo sapiens) (Q8TDX7 whole entry, looked up): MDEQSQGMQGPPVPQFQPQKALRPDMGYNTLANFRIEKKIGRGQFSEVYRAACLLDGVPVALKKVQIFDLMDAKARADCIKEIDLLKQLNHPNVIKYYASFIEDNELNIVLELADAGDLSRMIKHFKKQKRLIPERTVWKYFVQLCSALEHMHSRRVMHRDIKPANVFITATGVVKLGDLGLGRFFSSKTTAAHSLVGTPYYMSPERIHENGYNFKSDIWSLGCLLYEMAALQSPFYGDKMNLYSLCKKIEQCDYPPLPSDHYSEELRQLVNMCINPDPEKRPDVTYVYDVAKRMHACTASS
Experiment [19] has the same target. The settings on record: at 1 µM.
The target of experiment [20] is T7, Serine/threonine-protein kinase Nek9 (Homo sapiens) (UniProt Q8TD19).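 Note: reported value is the mean percent inhibition of NEK9.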
T7 sequence (whole entry): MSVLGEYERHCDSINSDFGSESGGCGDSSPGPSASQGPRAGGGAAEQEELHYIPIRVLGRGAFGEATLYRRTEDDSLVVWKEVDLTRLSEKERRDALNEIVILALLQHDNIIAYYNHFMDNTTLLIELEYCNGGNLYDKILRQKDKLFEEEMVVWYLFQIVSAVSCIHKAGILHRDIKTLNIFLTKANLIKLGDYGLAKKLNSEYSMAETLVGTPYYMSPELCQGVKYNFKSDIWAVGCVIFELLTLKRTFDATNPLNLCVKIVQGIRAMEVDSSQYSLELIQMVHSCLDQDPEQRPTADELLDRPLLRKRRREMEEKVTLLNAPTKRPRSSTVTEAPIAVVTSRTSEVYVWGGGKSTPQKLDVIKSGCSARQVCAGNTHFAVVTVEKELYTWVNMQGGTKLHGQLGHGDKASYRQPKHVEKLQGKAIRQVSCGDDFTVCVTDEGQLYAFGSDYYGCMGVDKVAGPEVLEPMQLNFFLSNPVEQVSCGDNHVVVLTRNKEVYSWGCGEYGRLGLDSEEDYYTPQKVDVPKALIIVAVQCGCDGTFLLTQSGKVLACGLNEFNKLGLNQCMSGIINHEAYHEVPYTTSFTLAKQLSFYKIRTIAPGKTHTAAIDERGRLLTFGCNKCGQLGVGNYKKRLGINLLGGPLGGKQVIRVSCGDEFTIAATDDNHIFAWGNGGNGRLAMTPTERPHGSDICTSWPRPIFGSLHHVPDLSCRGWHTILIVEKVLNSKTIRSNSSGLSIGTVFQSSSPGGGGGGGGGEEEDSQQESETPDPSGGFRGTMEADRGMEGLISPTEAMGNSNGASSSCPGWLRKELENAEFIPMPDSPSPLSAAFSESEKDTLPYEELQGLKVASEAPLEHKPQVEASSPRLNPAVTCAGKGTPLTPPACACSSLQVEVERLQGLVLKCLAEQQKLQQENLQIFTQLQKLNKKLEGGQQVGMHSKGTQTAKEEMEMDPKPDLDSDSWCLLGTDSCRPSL
The conditions noted are these: at 0.1 µM.

Sequence of Casein kinase II subunit alpha (Homo sapiens) (P68400 whole entry, looked up): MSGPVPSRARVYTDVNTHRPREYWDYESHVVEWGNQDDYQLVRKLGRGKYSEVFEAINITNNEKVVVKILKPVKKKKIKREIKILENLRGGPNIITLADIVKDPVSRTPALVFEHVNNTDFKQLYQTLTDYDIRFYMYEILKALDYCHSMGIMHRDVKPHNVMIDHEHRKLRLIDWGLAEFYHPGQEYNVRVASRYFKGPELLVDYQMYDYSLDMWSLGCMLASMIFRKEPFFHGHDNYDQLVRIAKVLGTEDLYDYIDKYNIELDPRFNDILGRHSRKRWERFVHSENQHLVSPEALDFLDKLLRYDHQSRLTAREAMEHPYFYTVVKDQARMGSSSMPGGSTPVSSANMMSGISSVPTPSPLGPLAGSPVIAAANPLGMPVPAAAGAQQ
Sequence of Serine/threonine-protein kinase Nek6 (Homo sapiens) (Q9HC98 whole entry): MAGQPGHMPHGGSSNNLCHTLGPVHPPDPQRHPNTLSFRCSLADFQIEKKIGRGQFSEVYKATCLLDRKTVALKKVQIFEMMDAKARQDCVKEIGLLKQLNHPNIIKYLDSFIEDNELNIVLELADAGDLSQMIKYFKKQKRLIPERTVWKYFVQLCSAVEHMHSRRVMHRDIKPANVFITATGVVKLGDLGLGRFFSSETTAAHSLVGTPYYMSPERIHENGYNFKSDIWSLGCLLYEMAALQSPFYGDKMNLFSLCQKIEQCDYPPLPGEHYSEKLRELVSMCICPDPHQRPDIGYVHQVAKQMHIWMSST
Sequence of Sphingosine kinase 1 (Homo sapiens) (Q9NYA1 whole entry): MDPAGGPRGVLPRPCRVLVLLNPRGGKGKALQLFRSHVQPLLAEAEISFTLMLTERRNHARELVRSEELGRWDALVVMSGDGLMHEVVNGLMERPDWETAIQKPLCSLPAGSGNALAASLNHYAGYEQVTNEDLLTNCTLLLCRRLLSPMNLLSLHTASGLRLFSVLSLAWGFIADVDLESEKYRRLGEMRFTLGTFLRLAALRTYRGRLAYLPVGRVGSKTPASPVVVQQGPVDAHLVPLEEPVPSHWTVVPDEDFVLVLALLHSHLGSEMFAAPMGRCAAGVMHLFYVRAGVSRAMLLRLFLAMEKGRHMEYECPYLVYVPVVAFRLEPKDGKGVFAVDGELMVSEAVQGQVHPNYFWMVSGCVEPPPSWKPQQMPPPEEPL

Turning to `Cc1cccc(Nc2ncc(-c3ccccc3)o2)c1`, the inhibition in [1] is 3.75%; in [2], 0.62%; in experiment [3], -1.72%; in experiment [4], 4.16%; in [5], 3.49%; in experiment [6] it was 3.87%. The inhibition is 7.95% in experiment [7]; 4.82% in [8]; 5.08% in experiment [9]; 5.18% in experiment [10]; 6.48% in [11]; 4.04% in experiment [12]. In addition, the inhibition worked out at 3.56% in experiment [13]; 3.46% in experiment [14]; 3.62% in experiment [15]; 0.75% in [16]; 2.04% in experiment [17]; 2.47% in experiment [18]. Moreover, the inhibition came to 4.58% in experiment [19] and 8.57% in [20].
